# Assay results: ChEMBL document CHEMBL2218924, “A broad activity screen in support of a chemogenomic map for kinase signalling research and drug discovery” (Biochem J, 2013)
# Biological target: Serine/threonine-protein kinase 33 (Homo sapiens) (UniProt Q9BYT3)
# Settings: at 1 µM
# Chain of Serine/threonine-protein kinase 33 (Homo sapiens) (Q9BYT3 whole entry, looked up): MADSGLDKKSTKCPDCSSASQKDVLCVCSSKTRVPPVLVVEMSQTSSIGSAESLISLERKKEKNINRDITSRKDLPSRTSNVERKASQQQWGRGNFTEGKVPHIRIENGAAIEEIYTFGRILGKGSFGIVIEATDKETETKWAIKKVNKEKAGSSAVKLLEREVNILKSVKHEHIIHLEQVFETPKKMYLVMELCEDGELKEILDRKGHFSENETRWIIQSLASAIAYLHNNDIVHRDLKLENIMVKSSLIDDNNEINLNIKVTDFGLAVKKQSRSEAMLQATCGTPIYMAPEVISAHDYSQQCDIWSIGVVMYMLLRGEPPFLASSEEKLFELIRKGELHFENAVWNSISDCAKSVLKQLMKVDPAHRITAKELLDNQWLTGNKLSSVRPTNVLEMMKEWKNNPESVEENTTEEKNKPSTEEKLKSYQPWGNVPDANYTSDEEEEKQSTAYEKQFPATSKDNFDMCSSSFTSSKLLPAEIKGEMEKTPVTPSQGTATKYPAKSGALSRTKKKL
row,Compound,residual activity [%]
1,CC(C)[C@H](CO)Nc1nc(Nc2cccc(Cl)c2)c2ncn(C(C)C)c2n1,89
2,CCc1nc(-c2ccc(OC)cc2)[nH]c1-c1ccncc1,105
3,COc1cc(OC)c(/C=C2\C(=O)Nc3ccccc32)c(OC)c1,92
4,O=C1c2ccccc2-c2nc3nnnn3nc21,103

# Biological target: Serine/threonine-protein kinase 33 (Homo sapiens) (UniProt Q9BYT3)
# Settings: at 10 µM
row,Compound,residual activity [%]
1,CC(C)[C@H](CO)Nc1nc(Nc2cccc(Cl)c2)c2ncn(C(C)C)c2n1,53
2,CCc1nc(-c2ccc(OC)cc2)[nH]c1-c1ccncc1,100
3,COc1cc(OC)c(/C=C2\C(=O)Nc3ccccc32)c(OC)c1,92
4,O=C1c2ccccc2-c2nc3nnnn3nc21,100

# Biological target: Serine/threonine-protein kinase PLK2 (Homo sapiens) (UniProt Q9NYY3)
# Settings: at 1 µM
# Chain of Serine/threonine-protein kinase PLK2 (Homo sapiens) (Q9NYY3 whole entry, looked up): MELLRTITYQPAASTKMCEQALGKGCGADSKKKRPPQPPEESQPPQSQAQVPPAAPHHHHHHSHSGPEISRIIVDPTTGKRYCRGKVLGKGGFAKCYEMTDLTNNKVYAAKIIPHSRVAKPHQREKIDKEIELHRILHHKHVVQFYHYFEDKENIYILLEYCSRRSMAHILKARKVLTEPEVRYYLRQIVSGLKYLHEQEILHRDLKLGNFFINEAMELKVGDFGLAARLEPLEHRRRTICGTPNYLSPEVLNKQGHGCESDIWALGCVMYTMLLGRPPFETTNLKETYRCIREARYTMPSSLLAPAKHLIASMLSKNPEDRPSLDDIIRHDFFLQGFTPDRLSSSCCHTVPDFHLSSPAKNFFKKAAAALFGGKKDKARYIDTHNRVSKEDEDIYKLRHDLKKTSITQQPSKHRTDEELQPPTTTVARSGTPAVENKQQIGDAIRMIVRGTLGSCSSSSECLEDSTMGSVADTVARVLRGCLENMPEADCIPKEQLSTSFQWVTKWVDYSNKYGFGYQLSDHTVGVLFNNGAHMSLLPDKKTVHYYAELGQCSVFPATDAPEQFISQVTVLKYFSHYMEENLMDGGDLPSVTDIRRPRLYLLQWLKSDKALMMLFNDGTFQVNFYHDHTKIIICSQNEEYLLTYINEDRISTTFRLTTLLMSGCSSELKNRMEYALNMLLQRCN
row,Compound,residual activity [%]
1,N/C(=N\[N+](=O)[O-])N/N=C\c1ccc(-c2cccc([N+](=O)[O-])c2)o1,99
2,CC(C)[C@H](CO)Nc1nc(Nc2cccc(Cl)c2)c2ncn(C(C)C)c2n1,101
3,CCc1nc(-c2ccc(OC)cc2)[nH]c1-c1ccncc1,112
4,COc1cc(OC)c(/C=C2\C(=O)Nc3ccccc32)c(OC)c1,100
5,O=C1c2ccccc2-c2nc3nnnn3nc21,73

# Biological target: Serine/threonine-protein kinase PLK2 (Homo sapiens) (UniProt Q9NYY3)
# Settings: at 10 µM
row,Compound,residual activity [%]
1,N/C(=N\[N+](=O)[O-])N/N=C\c1ccc(-c2cccc([N+](=O)[O-])c2)o1,98
2,CC(C)[C@H](CO)Nc1nc(Nc2cccc(Cl)c2)c2ncn(C(C)C)c2n1,86
3,CCc1nc(-c2ccc(OC)cc2)[nH]c1-c1ccncc1,100
4,COc1cc(OC)c(/C=C2\C(=O)Nc3ccccc32)c(OC)c1,92
5,O=C1c2ccccc2-c2nc3nnnn3nc21,34

# Biological target: Tyrosine-protein kinase SYK (Homo sapiens) (UniProt P43405)
# Settings: at 1 µM
row,Compound,residual activity [%]
1,CC(C)[C@H](CO)Nc1nc(Nc2cccc(Cl)c2)c2ncn(C(C)C)c2n1,102
2,CCc1nc(-c2ccc(OC)cc2)[nH]c1-c1ccncc1,113
3,COc1cc(OC)c(/C=C2\C(=O)Nc3ccccc32)c(OC)c1,102

# Biological target: Tyrosine-protein kinase SYK (Homo sapiens) (UniProt P43405)
# Settings: at 10 µM
row,Compound,residual activity [%]
1,CC(C)[C@H](CO)Nc1nc(Nc2cccc(Cl)c2)c2ncn(C(C)C)c2n1,60
2,CCc1nc(-c2ccc(OC)cc2)[nH]c1-c1ccncc1,107
3,COc1cc(OC)c(/C=C2\C(=O)Nc3ccccc32)c(OC)c1,96

# Biological target: T1, Mitogen-activated protein kinase kinase kinase 7 (Homo sapiens) (UniProt O43318)
# T1 sequence (whole entry): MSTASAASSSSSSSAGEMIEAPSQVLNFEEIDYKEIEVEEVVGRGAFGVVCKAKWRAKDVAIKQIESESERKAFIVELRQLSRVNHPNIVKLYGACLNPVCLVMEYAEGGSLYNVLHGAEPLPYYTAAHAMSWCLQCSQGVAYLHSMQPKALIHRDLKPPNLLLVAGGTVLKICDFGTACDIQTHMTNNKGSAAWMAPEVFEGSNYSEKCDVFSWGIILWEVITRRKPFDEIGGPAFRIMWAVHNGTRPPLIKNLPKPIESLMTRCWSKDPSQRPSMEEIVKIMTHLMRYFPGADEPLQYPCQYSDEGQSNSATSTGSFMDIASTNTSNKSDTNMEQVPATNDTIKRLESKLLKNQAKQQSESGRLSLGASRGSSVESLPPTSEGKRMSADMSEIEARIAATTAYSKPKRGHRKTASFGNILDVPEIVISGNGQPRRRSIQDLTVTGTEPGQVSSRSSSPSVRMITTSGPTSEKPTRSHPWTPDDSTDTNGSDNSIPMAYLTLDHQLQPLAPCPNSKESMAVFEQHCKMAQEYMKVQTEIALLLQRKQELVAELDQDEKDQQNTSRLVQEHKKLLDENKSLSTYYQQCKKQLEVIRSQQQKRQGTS
# Settings: at 10 µM
row,Compound,residual activity [%]
1,N/C(=N\[N+](=O)[O-])N/N=C\c1ccc(-c2cccc([N+](=O)[O-])c2)o1,89
2,CC(C)[C@H](CO)Nc1nc(Nc2cccc(Cl)c2)c2ncn(C(C)C)c2n1,20
3,COc1cc(OC)c(/C=C2\C(=O)Nc3ccccc32)c(OC)c1,81

# Biological target: T2, Serine/threonine-protein kinase TAO1 (Homo sapiens) (UniProt Q7L7X3)
# T2 sequence (whole entry): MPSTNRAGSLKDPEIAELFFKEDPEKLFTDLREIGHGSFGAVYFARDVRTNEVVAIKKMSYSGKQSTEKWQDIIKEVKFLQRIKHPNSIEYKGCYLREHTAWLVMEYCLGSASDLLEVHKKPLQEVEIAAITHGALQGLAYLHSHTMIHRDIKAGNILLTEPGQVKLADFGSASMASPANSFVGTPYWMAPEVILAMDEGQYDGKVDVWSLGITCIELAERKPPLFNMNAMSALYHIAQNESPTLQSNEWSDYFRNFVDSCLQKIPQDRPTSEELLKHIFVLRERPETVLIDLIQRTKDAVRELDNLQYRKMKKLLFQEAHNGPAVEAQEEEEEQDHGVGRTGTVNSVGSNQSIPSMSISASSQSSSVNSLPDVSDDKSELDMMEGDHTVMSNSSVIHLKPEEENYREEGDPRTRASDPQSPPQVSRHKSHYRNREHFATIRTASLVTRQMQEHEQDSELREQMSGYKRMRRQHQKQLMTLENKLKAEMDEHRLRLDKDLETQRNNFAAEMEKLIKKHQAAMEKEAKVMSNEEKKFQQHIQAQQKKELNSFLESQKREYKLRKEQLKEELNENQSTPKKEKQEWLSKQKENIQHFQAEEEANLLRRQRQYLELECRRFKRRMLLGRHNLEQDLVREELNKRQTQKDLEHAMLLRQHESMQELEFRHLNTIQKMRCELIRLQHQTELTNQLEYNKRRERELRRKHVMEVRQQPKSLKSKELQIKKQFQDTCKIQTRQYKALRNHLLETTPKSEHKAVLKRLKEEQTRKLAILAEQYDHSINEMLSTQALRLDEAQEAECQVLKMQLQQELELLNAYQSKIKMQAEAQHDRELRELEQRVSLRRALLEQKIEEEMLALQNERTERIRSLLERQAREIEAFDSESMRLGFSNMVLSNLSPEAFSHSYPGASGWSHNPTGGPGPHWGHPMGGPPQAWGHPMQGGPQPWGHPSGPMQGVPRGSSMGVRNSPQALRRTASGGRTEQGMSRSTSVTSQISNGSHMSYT
# Settings: at 1 µM
row,Compound,residual activity [%]
1,N/C(=N\[N+](=O)[O-])N/N=C\c1ccc(-c2cccc([N+](=O)[O-])c2)o1,91
2,CC(C)[C@H](CO)Nc1nc(Nc2cccc(Cl)c2)c2ncn(C(C)C)c2n1,82
3,COc1cc(OC)c(/C=C2\C(=O)Nc3ccccc32)c(OC)c1,95

# Biological target: T2, Serine/threonine-protein kinase TAO1 (Homo sapiens)
# Settings: at 10 µM
row,Compound,residual activity [%]
1,N/C(=N\[N+](=O)[O-])N/N=C\c1ccc(-c2cccc([N+](=O)[O-])c2)o1,88
2,CC(C)[C@H](CO)Nc1nc(Nc2cccc(Cl)c2)c2ncn(C(C)C)c2n1,26
3,COc1cc(OC)c(/C=C2\C(=O)Nc3ccccc32)c(OC)c1,83
